The campaign covered roughly 360,000 compounds. About 2,400 (0.67%) were called active. What follows is part of a selection rich in actives, with near analogues and random picks from the rest. A number with no mark means an inactive call. Rule as the data show it: active = enhancement above about 30%; inactive = the rest.
These compounds were tested against Thyrotropin-releasing hormone receptor (Homo sapiens) (UniProt P34981) (assay: qHTS for Small Molecule Agonists and Allosteric Enhancers of Human TRH Receptor: Primary Screen for Enhancers). Conditions: TRHR cells, fluo-8 calcium fluorescence, EC20 TRH enhancement; at 2 µM; hits give high values.
Thyrotropin-releasing hormone receptor (Homo sapiens), sequence (P34981 whole entry, looked up): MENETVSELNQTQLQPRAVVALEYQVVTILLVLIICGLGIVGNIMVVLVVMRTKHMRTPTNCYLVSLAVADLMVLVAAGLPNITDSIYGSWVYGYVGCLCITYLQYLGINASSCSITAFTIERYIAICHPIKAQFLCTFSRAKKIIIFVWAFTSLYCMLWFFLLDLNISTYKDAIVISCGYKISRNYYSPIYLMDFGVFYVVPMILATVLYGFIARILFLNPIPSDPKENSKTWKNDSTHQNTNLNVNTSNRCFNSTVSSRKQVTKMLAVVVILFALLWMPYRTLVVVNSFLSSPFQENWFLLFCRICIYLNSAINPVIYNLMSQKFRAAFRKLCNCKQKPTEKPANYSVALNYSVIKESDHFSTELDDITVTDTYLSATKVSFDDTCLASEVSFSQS
Procedure, shortened: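 Enhancer read-out: after compound pinning and an initial kinetic agonist-mode read, an EC20 of TRH (10 nM final) was injected and fluo-8 calcium signal (Ex 480/Em 530) followed at 1 s/cycle for 100 cycles in TRHR-expressing cells.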
`CCOC(=O)CNC(=O)c1cc2c(=O)n3cccc(C)c3nc2s1` gave an enhancement of -2%. With `Cc1cc(Br)ccc1NC(=S)NC1CCCC1` the enhancement was 36% (active). In the case of `COc1cc2nc(NCC(C)c3ccccc3)n3nc(-c4ccccc4)nc3c2cc1OC` (stereo not drawn), the enhancement is reported as 15.5%. `CC1=CC(C)(C)N(C(=O)CSc2nccn2C)c2cc(C)ccc21` was tested, and the enhancement was -7.93%. For `COc1ccc(N=Nc2c(-c3ccc(OC)cc3)[nH]oc2=O)cc1`, the enhancement was 5.67%. `Clc1ccc(COn2c(-c3ccc(Cl)cc3Cl)nc3ncccc32)cc1` showed an enhancement of -14.4%. `CCn1c(SCC(=O)Nc2nccs2)nnc1-c1ccco1` was tested, and the enhancement was 38% (active). In the case of `COc1cccc(CNC(=O)Cn2ncn3c(cc4ccccc43)c2=O)c1`, the enhancement is reported as 4.48%. `CN1CCN(c2oc(-c3ccc(COc4ccc(Cl)cc4)o3)nc2C#N)CC1` was tested, and the enhancement was 0.896%. `CCCNc1ncnc2c1c(-c1ccccc1)cn2-c1ccc(OCC)cc1` gave an enhancement of -5.52%. `CCC(=O)N1CCc2cc(S(=O)(=O)NC(C(=O)NCCc3ccc(C)cc3)C(C)C)ccc21` (stereo not drawn) showed an enhancement of 18.2%. For `O=C1C(=O)N(CCCO)C(c2ccccc2)/C1=C(\O)c1ccc(Br)cc1` (stereo not drawn), the enhancement was 46.2% (active). `CCCn1c(C2CCCN2c2nc(-c3ccc(OC)cc3)cs2)nc2ccccc21` (stereo not drawn) gave an enhancement of -1.81%. `COc1ccc(-c2c3c(=O)n(C)c(=O)n(C)c3c3c(C)nc4ccccc4n23)cc1` was tested, and the enhancement was -1.08%. `O=C(c1ccccn1)c1ncc(C(F)(F)F)cc1Cl` gave an enhancement of 1.39%. Work on `CC(C)Oc1ccc(NC(=O)c2cc3ccccc3o2)cc1` yielded an enhancement of 7.33%. With `O=C(NCc1ccccc1Cl)c1cccn1-c1nnc(N2CCCCC2)s1` the enhancement was -0.339%. With `Nn1c(SCC(=O)Nc2nccs2)nnc1-c1ccco1` the enhancement was 4.24%. Work on `CCOc1ccc(N(CC)C(=O)c2cc3c(=O)oc4ccccc4c3s2)cc1` yielded an enhancement of -1.26%. Work on `CC(=O)N1CCN(C(=O)c2cc(-c3ccc(Cl)s3)nc3ccccc23)CC1` yielded an enhancement of 2.16%. With `CC(C)c1nnc(NC(=O)CCC(=O)N2CCN(c3cccc(Cl)c3)CC2)s1` the enhancement was 44.3% (active). With `COc1ccc(Cc2nc3ccc(C(=O)NCc4ccccc4Cl)cc3o2)cc1` the enhancement was 3.9%. `N#CN1CCC(NS(=O)(=O)c2cccc(F)c2)C1` (stereo not drawn) gave an enhancement of -3.49%. In the case of `Cc1nc2sc(C)c(C)n2c(=O)c1S(=O)(=O)NCCc1ccc(Cl)cc1`, the enhancement is reported as 2.98%. Work on `Cc1ccc(/C=C(\C#N)C(=O)Nc2cc(C)ccc2C)cc1` yielded an enhancement of -0.361%. `CCc1ccc(NC(=O)c2cc(S(=O)(=O)NC3CCCCCC3)ccc2F)cc1` showed an enhancement of 3.53%. Compound `Cc1nnc(SCC(=O)Nc2cccc(N)c2)n1-c1ccccc1` has an enhancement of 3.5%. For `CC(C)(C)OC(=O)N1CCC(c2c(C(=O)N3CCN(c4cccc(Cl)c4)CC3)cnn2-c2cccc(Cl)c2)CC1`, the enhancement was -12.3%. In the case of `Nc1ncc(S(=O)(=O)Nc2ccc(OC(F)(F)F)cc2)cn1`, the enhancement is reported as -5.87%. `COc1ccc(CCN2C(=O)c3oc4cc(C)cc(C)c4c(=O)c3C2c2ccccc2F)cc1OC` (stereo not drawn) showed an enhancement of -0.372%. Work on `CCC[C@@H]1C[C@@]1(CCC)[C@@H](NC(=O)c1ccccc1)c1ccc(C(=O)OC)cc1` yielded an enhancement of -1.9%. Work on `O=C(CSc1nnc(CNC(=O)c2ccccc2)n1-c1ccc(F)cc1)Nc1ccccc1F` yielded an enhancement of 1.22%. `Cc1cccc(OCC(=O)N(Cc2ccc(C(C)C)cc2)Cc2ccco2)c1C` showed an enhancement of 3.9%. `Cc1ccc(C2CCN(C(=O)c3cnn(-c4ccccc4Cl)c3C3CCN(C(=O)OC(C)(C)C)CC3)C2)cc1` (stereo not drawn) was tested, and the enhancement was 3.84%. In the case of `O=c1[nH]n2c(=O)c3c([nH]c2c1N=Nc1ccccc1)CCC3`, the enhancement is reported as 31.1% (active). For `Cc1ccccc1CC1(CO)CCCN(Cc2ccc3c(c2)OCCO3)C1` (stereo not drawn), the enhancement was 2.06%. Compound `Cc1ccc(SCC(=O)Nc2ccc3oc(-c4ccccc4F)nc3c2)cc1` has an enhancement of -1.22%. With `CCOC(=O)C1CCN(C(=O)C2(NC(=O)Nc3cccc(F)c3)CCCCC2)CC1` the enhancement was 34.3% (active). For `O=C(CNC(=O)c1ccc(Cl)cc1Cl)NCC(=O)Nc1ccccc1N1CCOCC1`, the enhancement was 31.1% (active). In the case of `CCCN(CCC)CCCNC(=O)Cn1ncc2c3ccccc3n(Cc3ccccc3)c2c1=O`, the enhancement is reported as 3.33%. For `C[n+]1ccc(C(=O)NCc2ccccc2)cc1`, the enhancement was -9.31%. `O=C(Nc1ccc(F)cc1)c1cccnc1N1CCOCC1` was tested, and the enhancement was -2.71%. `Oc1c(Br)cccc1/C=N/Nc1c(F)c(F)c(F)c(F)c1F` was tested, and the enhancement was 35.3% (active). `COc1ccc(Cl)cc1-n1c(CCC(=O)O)ccc1-c1ccc(C)cc1` showed an enhancement of 7.8%. Work on `CCOC(=O)c1c(NC(=O)Cc2coc3ccc(CC)cc23)sc2c1CCC2` yielded an enhancement of -3.01%. With `Cc1nc(NC(=O)CN(C)S(=O)(=O)c2ccc(Cl)cc2)sc1C` the enhancement was 4.55%. With `CCOC(=O)c1sc(NC(=O)CSc2nc(O)c(Cc3ccccc3)c(=O)[nH]2)nc1C` the enhancement was 0.15%. `Cc1ccc(S(=O)(=O)N2CCN(CC(=O)N/N=C/c3ccc(Br)s3)CC2)cc1` was tested, and the enhancement was 47.7% (active). With `COc1ccc(NC(=O)C2CCN(c3ccc(Sc4ccc(C)cc4)nn3)CC2)c(OC)c1` the enhancement was 7.96%. `Cc1ccc(Oc2c(C(F)(F)F)oc3c(CN4CCCCC4)c(O)ccc3c2=O)cc1` showed an enhancement of 0.578%. With `O=C(NCc1cccs1)c1cc(-c2ccccn2)nc2ccc(Br)cc12` the enhancement was 30.5% (active). For `C/C(=N/OC(=O)c1ccc(Br)cc1)c1ccc(C)cc1`, the enhancement was 61.7% (active). Work on `Cc1ccc(C(=O)Cn2cccn2)cc1` yielded an enhancement of -2.28%. Compound `COc1cc(C(=O)N(Cc2ccc(C(C)C)cc2)C2CCS(=O)(=O)C2)cc(OC)c1OC` (stereo not drawn) has an enhancement of -5.35%. `O=C(Cn1c(=O)nc(-c2ccccc2)c2cc(Cl)ccc21)NCc1ccc(Cl)cc1` was tested, and the enhancement was 10.8%. `CC(C)(C)n1c(=O)[nH]c2c(c1=O)CCC2` showed an enhancement of -6.6%. `CCN(CC)S(=O)(=O)N1CCC(C(=O)NC(C)CCc2ccccc2)CC1` (stereo not drawn) showed an enhancement of 5.01%. Work on `CCOc1ccc(NC(=O)CSc2c3c(nc4ccccc24)CCCC3)cc1` yielded an enhancement of -3.93%. In the case of `COc1ccc(-n2nc(C(=O)NCCc3ccc(Cl)cc3)c3c4ccccc4n(C)c3c2=O)cc1Cl`, the enhancement is reported as -3.1%. `O=C(NCc1nnc(C(=O)Nc2ccc(C(F)(F)F)cc2Cl)o1)c1ccccc1` showed an enhancement of 0.059%. In the case of `COc1cccc(CN(C)CC(=O)Nc2ccccc2C(=O)Nc2ccccc2)c1`, the enhancement is reported as 2%. Work on `CCOC(=O)c1c(-c2ccc(OC)cc2)oc2ccc(OCc3ccc(C(=O)OC)cc3)cc12` yielded an enhancement of -1.96%. With `CCCOc1ccc(C(=O)Nc2ccc3oc(-c4cccc(Cl)c4Cl)nc3c2)cc1` the enhancement was -0.105%. For `Cc1ccc(-c2cn(S(=O)(=O)c3cccc([N+](=O)[O-])c3)nc2N)cc1`, the enhancement was 43.3% (active). Compound `CCOC(=O)CSc1nc(N2CCOCC2)c2c(c1C#N)CC(C(C)C)OC2` (stereo not drawn) has an enhancement of -9.38%. `COc1ccccc1N1CCN(c2ncnc3onc(-c4cccc(Cl)c4)c23)CC1` was tested, and the enhancement was -1.85%. `Cc1cc(C)cc(NS(=O)(=O)c2ccc(-c3cc(C)no3)s2)c1` was tested, and the enhancement was -5.49%. In the case of `O=C(/C=C/c1ccc(Cl)c([N+](=O)[O-])c1)c1cccnc1`, the enhancement is reported as 36.2% (active). `Cc1nn(C)cc1N1C(=O)c2cccc3c(N)ccc(c23)C1=O` was tested, and the enhancement was 30% (active). `CCOCCCNC(=O)c1c(NC(=O)Cc2coc3ccc(C)cc23)sc2c1CCC2` was tested, and the enhancement was -1.11%. `CCOc1ccc(CNC(=O)c2cc(-c3ccc(Cl)s3)nc3ccccc23)cc1` gave an enhancement of 9.74%. Work on `C1=C(N2CCOCC2)/C(=C/c2nc3ccccc3[nH]2)CC1` yielded an enhancement of 3.98%. Work on `O=C(Nc1nnc(-c2ccc(Cl)cc2)o1)c1ccccc1Br` yielded an enhancement of 1.12%.

From PubChem BioAssay AID493056 (National Center for Advancing Translational Sciences (NCATS), 2011)
Also: 0% is about no effect.
